Most compounds without a hit are left out; they make up all but 11% or so of the library.
Pf growth 96h – Primary qHTS for delayed death inhibitors of the malarial parasite plastid, 96 hour incubation; AID 504834, 2011; P. falciparum luciferase reporter growth, 96 h; Potency, µM (highest dose often 28.7 µM), for inactives: at the highest dose activity change, negative = inhibition, most hits filed as inhibitors; hit rate 6.9% among 320,000
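Two parasite generations (96 h, 37 C, 5% CO2) of compound exposure in infected erythrocytes (0.05% parasitemia, 2% hematocrit). Luciferase-reporter P. falciparum; decreased luminescence indicates inhibited growth, aimed at apicoplast-acting delayed death.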
HCV inh – qHTS Assay for Inhibitors of Hepatitis C Virus (HCV); hit rate 3.4% among 340,000; Huh7.5.1 HCVcc-Cre infection, luciferase reporter, 44 h; AID 651820, 2012; Potency, µM (highest dose often 41.8 µM), without a hit: at the highest dose activity change, negative = inhibition, usual class: inhibitors
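A cell-based infection assay in which seeded cells (1,000 per well) receive test compound after 4 h, are inoculated with HCVcc-Cre at approximately 0.5 moi, and are incubated 44 h before luminescence detection.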
AmpC no deterg – qHTS Inhibitors of AmpC Beta-Lactamase (assay without detergent); P00811; hit rate 0.52% among 330,000; Potency, µM (series often up to 57.1 µM), for the others: at the top dose activity change, negative = inhibition, usual class: inhibitors; AmpC nitrocefin hydrolysis, absorbance 480 nm, 0.0001% Triton; AID 485341, 2010;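 further: plate controls were no compound for no effect and no enzyme for full effect; nearly all actives have a fitted effect of over 20% in size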
Target sequence (P00811 whole entry, looked up): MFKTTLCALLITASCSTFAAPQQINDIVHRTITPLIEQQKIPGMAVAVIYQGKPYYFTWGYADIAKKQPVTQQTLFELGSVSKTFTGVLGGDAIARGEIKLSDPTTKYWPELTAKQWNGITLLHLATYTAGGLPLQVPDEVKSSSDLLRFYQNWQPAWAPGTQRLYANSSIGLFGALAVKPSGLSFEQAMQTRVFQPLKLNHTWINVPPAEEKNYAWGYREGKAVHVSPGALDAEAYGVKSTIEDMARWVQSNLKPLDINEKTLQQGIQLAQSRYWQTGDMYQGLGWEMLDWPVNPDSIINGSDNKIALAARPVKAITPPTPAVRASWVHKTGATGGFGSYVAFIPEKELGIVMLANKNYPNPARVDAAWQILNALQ
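AmpC (5.3 nM in the dispensed reagent) in 20 mM phosphate pH 7.0 with 0.01% (detergent screen) or 0.0001% Triton X-100 was preincubated with compounds for 15 min at room temperature. Nitrocefin was then added from an 800 uM solution, and hydrolysis was followed at 480 nm.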
AmpC detergent – qHTS Inhibitors of AmpC Beta-Lactamase (assay with detergent). P00811. Potency, µM (highest dose often 114 µM), for the others: top-dose activity change, negative = inhibition, most hits filed as inhibitors. AmpC hydrolysis of nitrocefin, absorbance 480 nm, 0.01% Triton. hit rate 0.041% among 370,000. AID 485294, 2010;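 further: 0% = no-compound wells and -100% = no-enzyme wells; nearly all actives have a fitted effect of over 25% in size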
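AmpC (5.3 nM in the dispensed reagent) in 20 mM phosphate pH 7.0 with 0.01% (detergent screen) or 0.0001% Triton X-100 was preincubated with compounds for 15 min at room temperature. Nitrocefin was then added from an 800 uM solution, and hydrolysis was followed at 480 nm.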
AMA1 RON2 block – qHTS for Inhibitors of AMA1-RON; Towards Development of Antimalarial Drug Lead: Primary Screen; Plasmodium falciparum AMA1 (3D7) - RON2 peptide interaction; AlphaScreen AMA1-biotinylated RON2 peptide binding; hit rate 0.2% among 360,000; Potency, µM (doses to about 58.2 µM), for inactives: at the highest dose activity change, negative = inhibition, usual class: inhibitors;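 further: 0% = vehicle wells and -100% = peptide control; nearly all actives have a fitted effect of over 45% in size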
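AMA1 (3D7) with his tag at 25 nM final met compounds first, then biotinylated RON2 peptide at 25 nM; detection used donor plus acceptor beads, 10 µg/mL apiece, read by AlphaScreen after 30 min at room temperature.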
Pf growth 48h – Primary qHTS for delayed death inhibitors of the malarial parasite plastid, 48 hour incubation | P. falciparum luciferase growth in erythrocytes, 48 h | Potency, µM (series often up to 28.7 µM), without a hit: at the highest dose activity change, negative = inhibition, usual class: inhibitors | hit rate 5.9% among 310,000 | AID 504832, 2011
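Luciferase-expressing P. falciparum in infected erythrocytes (2% hematocrit, 0.1% parasitemia final) in RPMI 1640/0.5% Albumax were exposed to compound for 48 hours at 37 C, 5% CO2; growth read as luminescence.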
* = called active by the depositor; i = inactive; ? = inconclusive; · = not tested or not shown; [ ] = dose if it differs, or a comment. The call rests on the fitted dose curve; in most records, active means well fitted curve in the direction sought with a large enough effect; inconclusive means small, poorly fitted or top-dose-only effect, or another doubt; inactive means no such curve, though single readings can be large; an effect the other way counts as inactive or inconclusive. Unless noted, on the % scale 0 is the no-effect control and ±100 the full control effect; potency means the concentration at half of the fitted maximal effect.

SMILES	Pf growth 96h	HCV inh	AmpC no deterg	AmpC detergent	AMA1 RON2 block	Pf growth 48h
COc1ccc(-c2nnc(-c3cc4ccccc4oc3=O)o2)cc1	12µM*	4%	-9%	5%	-10%	13%
Cc1cc(C)cc(C(=O)N2CCN(Cc3ccc4c(c3)OCO4)CC2)c1	54%	-29%	55%	-11%	-2%	1%
CC(=O)n1cc([C@H]2C=C(C(=O)N3CCN(Cc4ccc5c(c4)OCO5)CC3)O[C@@H](OCc3ccc(CO)cc3)C2)c2ccccc21	3.3µM*	?	159%	8%	-16%	4.7µM*
Cc1cccc(C(=O)Nc2cccc(OCc3cc(=O)n4ccccc4n3)c2)c1	·	·	·	16%	·	·
CCc1cc2c(=O)c(-c3ccc4c(c3)OCCO4)coc2c(CN2CCCCC2C)c1O (centres undefined)	-4%	6.3µM*	-15%	-1%	9%	2.1µM*
CCC(=O)N1CCN(c2ccc(NC(=O)c3ccco3)cc2Cl)CC1	-1%	-4%	-12%	-3%	12%	?
c1ccc(CN2CCC(N3CCC(N4CCCCCC4)CC3)CC2)cc1	8.3µM*	?	-4%	-1%	17%	13µM*
COc1ccc(CN2CCNC(=O)C2CC(=O)NCC2CCOCC2)c(F)c1 (centres undefined)	10µM*	13%	11%	-14%	-2%	6%
COc1ccc(Nc2cc(C)nc3ccc(OC)cc23)cc1	-7%	?	0%	?	5%	?
CC(=O)O[C@@]12CO[C@@H]1C[C@H](OC1OCC(O)C(O)C1O)[C@@]1(C)C(=O)[C@H](O)C3=C(C)[C@@H](OC(=O)[C@H](O)[C@@H](NC(=O)c4ccccc4)c4ccccc4)C[C@@](O)([C@@H](OC(=O)c4ccccc4)C12)C3(C)C (some centres undefined)	0.037µM*	-6%	202%	?	-3%	?
Cc1ccc(C)c(Cn2c(=O)n(Cc3ccccc3)c(=O)c3sc4ccccc4c32)c1	·	·	·	8%	·	·
O=C(Nc1nnc2n1CCS2)c1ccccc1C(F)(F)F	·	·	·	3%	·	·
COCCCNC(=O)c1ccc(-c2nc(CS(=O)(=O)c3ccc(C)cc3)c(C)o2)cc1	·	·	·	20%	·	·
CCOc1ccc2c(c1)sc(N)[n+]2Cc1cc(C)cc2cccnc12	1.9µM*	?	-6%	-4%	-25%	9.3µM*
CC(=O)c1cccc(NC(=O)C2CCN(c3nnc(-n4cccc4)s3)CC2)c1	·	·	·	-1%	·	·
O=C(Cn1nc(Cc2cccnc2)c2ccccc2c1=O)Nc1cccc(C(F)(F)F)c1	·	·	·	0%	·	·
Cc1cccc(NS(=O)(=O)c2ccc(C3CCCCC3)cc2)n1	·	11%	-6%	-9%	-11%	9.3µM*
O=C(c1ccc(F)cc1)N1CCC(C(=O)N2CCN(Cc3ccc4c(c3)OCO4)CC2)CC1	3%	?	117%	-21%	46%	-4%
CC1CCCN(c2ccc3nc4ccccc4c(=O)n3n2)C1 (centres undefined)	?	-6%	-13%	5%	20%	138%
CCOc1ccc(/C=N/Nc2cc(N3CCOCC3)ncn2)c(O)c1	·	·	·	·	57%	·
O=C(N/N=C/c1ccco1)c1cc(C2CC2)nc2ccccc12	37%	-18%	28µM*	1%	·	13%
NS(=O)(=O)c1ccc(Nc2ccc([N+](=O)[O-])c3nonc23)cc1	9.3µM*	10%	-11%	5%	-11%	?
CCC(=O)N1CCc2cc(S(=O)(=O)CCC(=O)NCc3ccco3)ccc21	?	4%	-15%	-7%	6%	-16%
Cc1nn2c(N3CCN(C4CCCC4)CC3)cc(C(C)(C)C)nc2c1-c1ccccc1	·	-13%	-10%	1%	7%	10%
O=C1C=C(c2ccccc2Oc2ccccc2)C[C@@H](c2ccc3c(c2)OCO3)C1	?	?	-21%	0%	-17%	3.7µM*
SMILES	Pf growth 96h	HCV inh	AmpC no deterg	AmpC detergent	AMA1 RON2 block	Pf growth 48h
CCOC(=O)C(N)CSC1CC(=O)N(c2ccc(OCC)cc2)C1=O (centres undefined)	?	-5%	-20%	?	0%	?
CC(C)c1ccccc1	47%	15%	0%	2%	14%	9%
NC(=O)CSc1nc2ccccc2c(=O)n1CCc1ccccc1	5.9µM*	-16%	-17%	?	-5%	11%
Cc1ccc(NC(=S)NCc2ccc(F)cc2)cc1	·	5%	·	·	5%	·
COc1cccc(-c2cc(C(=O)Nc3cnn(Cc4ccc(Cl)cc4Cl)c3)no2)c1	·	·	·	14%	·	·
Cc1n[nH]c(=S)n1-c1ccc(Cl)cc1	5.9µM*	9%	-14%	1%	33%	10%
Cc1ccnc(NC(=O)c2cccc(S(=O)(=O)N3CCN(c4ccc(F)cc4)CC3)c2)c1	?	10µM*	-29%	-12%	-9%	?
Cc1ccc(Cn2c(C)c(CNCc3ccc(OC(C)C)cc3)c(C(=O)O)c2C)cc1	·	·	·	-1%	·	·
CCCCn1c(CN(C)Cc2ccccc2)nc2c1c(=O)n(C)c(=O)n2C	-2%	11µM*	?	-1%	4%	13µM*
CCOC(=O)C1CCN(C(=O)c2cc(S(=O)(=O)N3CCCCCC3)ccc2OC)CC1	4.1µM*	4%[8.37 µM]	200%	10%	0%	?
COCCNC(=S)N/N=C/c1c2ccccc2cc2ccccc12	3.7µM*	?	-54%	-3%	46%	6.6µM*
Ic1ccccc1CN[C@@H]1C2CCN(CC2)[C@@H]1C(c1ccccc1)c1ccccc1	2.9µM*	?	207%	?	?	2.6µM*
CCc1nnc2c(N(C)S(=O)(=O)c3ccc(C)cc3)nc3ccccc3n12	8%	6%	-4%	2%	2%	-1%
CC(=O)c1sc(-c2ccccc2)cc1N	93%	8.9µM*	-12%	0%	-28%	62%
CCOC(=O)C1CCCN(CC(=O)Nc2ccc(C(=O)Nc3ccccc3OC)cc2)C1 (centres undefined)	?	11µM*	69%	?	-17%	12µM*
Cc1nnc(C)c2c(C)n(Cc3ccc4c(c3)OCO4)c(C)c12	?	4.5µM*	21%	?	?	?
C=CCOc1c(Br)cc(CNc2ccc(NC(=O)C(C)C)c(OC)c2)cc1OC	8.3µM*	10µM*	58%	-2%	?	?
COc1cc(C(=O)N/N=C/c2ccc(OC)c(CN3CCN(c4ccc(F)cc4)CC3)c2)ccc1O	-1%	25µM*	-1%	6%	-3%	?
Cc1noc(C)c1COC(=O)CCN1c2ccccc2Sc2ccccc21	12µM*	-24%	-16%	-14%	0%	?
